# Records with an inconclusive call do not appear. A call without a number means that no potency is given here. Values without a mark were called inactive. Calls of active or inactive are those of the source. Calls come from the whole dose curve; as a rule, active = well fitted cell-killing curve with a large enough effect in the repeat runs; inconclusive = weak or mixed curves; inactive = flat fitted curve, though single readings scatter.
# Experiment: qHTS RealTime-Glo MT Cell Viability Assay in HepG2 cells - 32 hour (AID 1224877); note: nearly all actives have a fitted effect of over 55% in size
# Conditions: RealTime-Glo luminescence; series mostly up to 76.8 µM
# From the text: U.S. Tox21 Program National Center for Advancing Translational Sciences [NCATS] NIH Chemical Genomics Center [NCGC] U.S. Environmental Protection Agency [EPA] National Institutes of Environmental Health Sciences [NIEHS] National Toxicology Program [NTP] U.S. Food and Drug Administration [FDA] Tox21 Assay Overview: Measure of cell viability is critical in the cell-base assay. Analysis of cell viability is necessary for the characterization of cell responses to cytotoxic drugs and environmental stress. A RealTime-Glo MT Cell Viability Assay to monitor cell viability in real time of continues cell culture during 40 hours of compound treatment was used to screen Tox21 10K library compounds in HepG2 cells. The RealTime-Glo MT Cell Viability Assay is a nonlytic, homogeneous, bioluminescent method to measure cell viability in real time using a simple, plate-based method. The assay involves adding NanoLuc luciferase and a cell-permeant prosubstrate to cells in culture. Viable cells reduce the proprietary prosubstrate to generate a substrate for NanoLuc luciferase. This substrate diffuses from cells into the surrounding culture medium, where it is rapidly used by the NanoLuc Enzyme to produce a luminescent signal. The signal correlates with the number of viable cells, making the assay well suited for cytotoxicity studies.
# Tox21 Assay Protocol Summary: The mixture of HepG2 cell suspension and reagents were dispensed at 600cells/6 ul/well in 1536-well tissue culture treated black solid bottom plates using a Multidrop dispenser. After the assay plates were incubated at a 37 C/5% CO2 incubator for 5 hours, 23 nL of compounds dissolved in DMSO, positive and negative controls was transferred to the assay plate by a pintool work station. The plates were incubated at 37 C for 40 hours. The luminescence intensity were measured at 0h, 8h, 16h, 24h, 32h and 40h time points using ViewLux plate reader during compound treatment.
# Potency is the fitted concentration of half-maximal effect.
SMILES,Potency,"activity change, negative = cytotoxic"
C/C=C/C(=O)C1=C(C)C=CCC1(C)C,inactive,
Oc1ccc(C2(c3ccc(O)c(C4CCCCC4)c3)CCCCC2)cc1C1CCCCC1,34.7 µM (active),
CC(CC(C)(C)C)CC(C)(C)CC(C)(C)C (stereo not given),inactive,
Cc1cc(F)ccc1-c1cc(N2CC[C@@H](O)[C@H]2CO)ncc1N(C)C(=O)C(C)(C)c1cc(C(F)(F)F)cc(C(F)(F)F)c1,38.3 µM (active),
C=Cc1ccncc1,inactive,
Oc1ccc2c(c1)CCC2,inactive,
CCN(CC)c1ccc(C=O)c(O)c1,inactive,
O=C1C=CC(=O)N1c1cccc(N2C(=O)C=CC2=O)c1,15.5 µM (active),
Clc1cccc(Cl)n1,inactive,
CC/C=C(\C)C=O,inactive,
Cn1c(=O)[nH]c2ncn(C)c2c1=O,inactive,
Cc1c(Cl)c(=O)oc2cc(O)ccc12,inactive,
c1ccc(-c2ccc(C(c3ccccc3)n3ccnc3)cc2)cc1 (stereo not given),inactive,
CC(C)(c1ccc(Oc2ccc(N)cc2)cc1)c1ccc(Oc2ccc(N)cc2)cc1,inactive,
COc1c(Br)cc(Br)c(C)c1Br,inactive,
Nc1ccc(F)c([N+](=O)[O-])c1,inactive,
CCOc1ccc([N+](=O)[O-])cc1,inactive,
N#Cc1nc(Cl)c(Cl)c(Cl)c1Cl,19.5 µM (active),
CCCOC(=O)c1ccc(O)cc1,inactive,
CSc1nnc(C(C)(C)C)c(=O)[nH]1,inactive,

SMILES,Potency,"activity change, negative = cytotoxic"
O=c1cc[nH]cc1,inactive,
CC(C)c1ccc2sc3ccccc3c(=O)c2c1,inactive,
NC(=O)c1ccccc1Cl,inactive,
C=C(C)C1CCC(C)CC1O (stereo not given),inactive,
Cc1ccc2sc3cccc(C)c3c2c1,inactive,
CCCC(C)C=O (stereo not given),inactive,
CC1=CC[C@@H](C(C)(C)O)CC1,inactive,
O=S(=O)(c1ccc(OCc2ccccc2)cc1)c1ccccc1O,inactive,
[Cl][Dy]([Cl])[Cl],inactive,
CC(C)C(=O)C(C)C,inactive,
COc1cc(C(C)C)ccc1C,,7.91% [at 15.8 µM]
CCOC(=O)C1=NN(c2ccc(Cl)cc2Cl)C(C)(C(=O)OCC)C1 (stereo not given),inactive,
CCCCCCCCCCCC(=O)Cl,inactive,
CCC1(C)C(=O)N(Cl)C(=O)N1Cl (stereo not given),inactive,
Cc1c[nH]c(=O)[nH]c1=O,inactive,
Cc1ccc(S(=O)(=O)C(I)I)cc1,11 µM (active),
CN1CCN(CCCN2c3ccccc3Sc3ccc(C(F)(F)F)cc32)CC1,23.9 µM (active),
c1ccc2cc3c4ccccc4c4ccccc4c3cc2c1,inactive,
CCC(C)(C)c1ccc(CC(C)CN2C[C@@H](C)O[C@@H](C)C2)cc1 (stereo not given in full),inactive,
O[Si](c1ccccc1)(c1ccccc1)c1ccccc1,inactive,

# Reference: PubChem BioAssay (Tox21)
